# Reference: PubChem BioAssay (Tox21)
# A number with no mark means an inactive call. Records with an inconclusive call do not appear. Where a call stands in place of a potency, no number is given. Calls of active or inactive are those of the source. Unless noted, calls come from the whole dose curve; as a rule, active = well fitted curve in the direction sought with a large enough effect in the repeat runs; inconclusive = weak or mixed curves; inactive = no such curve, though single readings can be large; an effect the other way counts as inactive or inconclusive.
# Tests used:
# [1] = A CellTox Green Cytotoxicity Assay to monitor cytotoxicity in HEK293 cells - 16 hour (AID 1224888); note: nearly all actives have a fitted effect of over 35% in size
# Summary of the method: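 Fluorescence intensity, read at 0, 8, 16, 24, 32 and 40 h of compound treatment, reflected dye binding to DNA of dead HEK293 cells; compounds (23 nL, DMSO) were added 5 h after plating cells with reagent.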
# [2] = qHTS RealTime-Glo MT Cell Viability Assay in HepG2 cells - 0 hour (AID 1224889); note: nearly all actives have a fitted effect of over 50% in size; note: potency is the fitted concentration of half-maximal effect
# Summary of the method: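 qHTS, HepG2, 600 cells/well, RealTime-Glo (NanoLuc + prosubstrate) added with cells; 5 h preincubation; DMSO compound addition; 37 C; luminescence at 0/8/16/24/32/40 h.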
# [3] = A CellTox Green Cytotoxicity Assay to monitor cytotoxicity in HepG2 cells - 8 hour (AID 1224890); note: nearly all actives have a fitted effect of over 45% in size
# Summary of the method: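 Using 1536-well format, dye-containing HepG2 suspension was seeded, allowed 5 h at 37 C/5% CO2, dosed by pintool with compounds, positive and negative controls, and imaged for fluorescence across 40 h.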
# [4] = qHTS assay to identify small molecule antagonists of the estrogen receptor alpha (ER-alpha) signaling pathway using the BG1 cell line in the presence of 0.1 nM 17-beta-estradiol - cell viability counter screen (AID 1259241); note: nearly all actives have a fitted effect of over 40% in size
# Summary of the method: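 VM7Luc4E2 cells (endogenous ER-alpha, 4×ERE-luciferase), hormone-starved 5 days in charcoal-stripped FBS, were treated with compounds plus 0.1 nM 17beta-estradiol for 22 hr at 37C; viability read in same wells as CellTiter-Fluor live-cell protease fluorescence.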
# [5] = qHTS assay to identify small molecule antagonists of the androgen receptor (AR) signaling pathway using the MDA cell line in the presence of 0.5 nM R1881 - cell viability counter screen (AID 1259242); note: nearly all actives have a fitted effect of over 45% in size
# Summary of the method: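 Viability of MDA-kb2 cells was multiplexed with the luciferase AR readout; after 16 hr with compounds and R1881 at 0.5 nM final, CellTiter-Fluor fluorescence was recorded.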
# [6] = target: Estrogen receptor (Homo sapiens) (UniProt P03372); assay: qHTS assay to identify small molecule antagonists of the estrogen receptor alpha (ER-alpha) signaling pathway using the BG1 cell line in the presence of 0.1 nM 17-beta-estradiol (AID 1259244); note: nearly all actives have a fitted effect of over 50% in size
# Estrogen receptor (Homo sapiens), sequence (P03372 whole entry, looked up): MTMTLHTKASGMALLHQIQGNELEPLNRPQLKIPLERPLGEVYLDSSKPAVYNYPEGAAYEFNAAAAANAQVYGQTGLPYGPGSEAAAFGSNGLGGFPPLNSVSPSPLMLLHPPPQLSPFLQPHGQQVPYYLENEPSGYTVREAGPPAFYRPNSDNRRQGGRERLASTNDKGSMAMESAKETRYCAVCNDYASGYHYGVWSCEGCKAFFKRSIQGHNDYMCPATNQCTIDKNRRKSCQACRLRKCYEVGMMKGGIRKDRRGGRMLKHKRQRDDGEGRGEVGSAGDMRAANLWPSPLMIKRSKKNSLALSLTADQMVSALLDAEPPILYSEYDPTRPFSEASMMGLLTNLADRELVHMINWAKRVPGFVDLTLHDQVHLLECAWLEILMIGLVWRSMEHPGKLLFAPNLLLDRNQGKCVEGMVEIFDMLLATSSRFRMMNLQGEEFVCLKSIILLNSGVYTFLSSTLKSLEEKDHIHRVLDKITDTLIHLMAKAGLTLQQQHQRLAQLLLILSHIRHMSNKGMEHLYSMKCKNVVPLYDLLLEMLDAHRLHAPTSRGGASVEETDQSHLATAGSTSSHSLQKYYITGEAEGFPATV
# Summary of the method: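 Estradiol at 0.1 nM (final) stimulates the endogenous ER-alpha of VM7Luc4E2 cells carrying an ERE-driven luciferase; compounds are co-incubated 22 h at 37C and luciferase output quantified by luminescence.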
# [7] = qHTS assay to identify small molecule HDAC inhibitors (AID 1259364);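 note: wild-type HCT-116 cells with endogenous class I/II HDAC activity; top concentration of the series differs between compounds; nearly all actives have a fitted effect of over 45% in size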
# Summary of the method: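 Read-out: luminescence of HDAC-Glo I/II reagent, 30 min RT, reflecting class I/II deacetylase activity in whole HCT-116 cells pre-exposed 2 h to DMSO-dissolved compounds.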
# [8] = qHTS assay to identify small molecule HDAC inhibitors - cell viability counter screen (AID 1259365); note: series mostly up to about 92 µM; nearly all actives have a fitted effect of over 50% in size
# Summary of the method: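 Wild-type HCT-116 cells were seeded at 1,500 per well, incubated overnight at 37 C, then exposed to compounds in DMSO for 2hr. Viability was read by CellTiter-Glo luminescence after 30min at room temperature.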
# [9] = qHTS assay to identify small molecule agonists of the sonic hedgehog signaling (Shh) pathway - cell viability counter screen (AID 1259366); note: nearly all actives have a fitted effect of over 50% in size
# Summary of the method: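 NIH/3T3-derived 3T3 Gli1-Luc cells (stable Gli1-responsive firefly luciferase reporter) were seeded, rested 4 hr at 37 C/5% CO2, then exposed to compounds in DMSO for 24 hr; viability was read by CellTiter-Fluor fluorescence in the same wells.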
# [10] = qHTS assay to identify small molecule antagonists of the sonic hedgehog signaling (Shh) pathway - cell viability counter screen (AID 1259367); note: nearly all actives have a fitted effect of over 55% in size
# Summary of the method: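 After a 4 hr settling period, 3T3 Gli1-Luc cells were treated with DMSO-dissolved chemicals and conditioned medium, kept 24 hr at 37C in 5% CO2, and assayed for viability by CellTiter-Fluor fluorescence following 1 hr reagent incubation.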
# [11] = qHTS assay to identify small molecule agonists of the sonic hedgehog signaling (Shh) pathway (AID 1259368; calls by dose curve; note: series mostly up to about 92 µM; nearly all actives have a fitted effect of over 15% in size)
# Summary of the method: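 A Gli1 transcriptional response element controlled firefly luciferase in 3T3Gli1-Luc cells. Compounds and a positive control were added 4 hr after plating, and cells were incubated a further 24 hr at 37 C before luminescence detection.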
# [12] = qHTS assay to identify small molecule antagonists of the sonic hedgehog signaling (Shh) pathway (AID 1259369; calls by dose curve; note: nearly all actives have a fitted effect of over 45% in size)
# Summary of the method: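 For antagonist detection, the reporter line received test compounds together with conditioned medium, incubated 24hr at 37 C, 5% CO2, then luminescence was recorded following 30min room-temperature luciferase reagent incubation.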
# [13] = target: Estrogen receptor beta (Homo sapiens) (UniProt Q92731); assay: qHTS assay to identify small molecule agonists of the estrogen receptor beta (ER-beta) signaling pathway (AID 1259377; active = well fitted activation curve with a large enough effect in the signal ratio in the repeat runs, not every such curve was filed as active; the % refers to the signal ratio)
# Estrogen receptor beta (Homo sapiens), sequence (Q92731 whole entry, looked up): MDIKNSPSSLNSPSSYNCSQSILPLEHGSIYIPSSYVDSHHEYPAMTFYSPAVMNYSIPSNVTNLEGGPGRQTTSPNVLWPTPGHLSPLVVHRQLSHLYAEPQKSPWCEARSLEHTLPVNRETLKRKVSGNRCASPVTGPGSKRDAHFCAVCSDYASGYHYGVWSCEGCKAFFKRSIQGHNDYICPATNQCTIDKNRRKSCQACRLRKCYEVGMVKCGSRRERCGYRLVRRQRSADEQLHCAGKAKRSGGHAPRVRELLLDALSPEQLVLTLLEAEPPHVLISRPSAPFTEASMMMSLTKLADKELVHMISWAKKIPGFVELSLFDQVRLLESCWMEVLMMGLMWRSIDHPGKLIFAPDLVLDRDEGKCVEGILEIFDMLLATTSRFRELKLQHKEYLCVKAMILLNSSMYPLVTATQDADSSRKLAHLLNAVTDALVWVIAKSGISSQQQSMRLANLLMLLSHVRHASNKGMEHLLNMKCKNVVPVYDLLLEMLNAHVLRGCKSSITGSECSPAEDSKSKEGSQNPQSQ
# Summary of the method: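 ER-beta-UAS-bla HEK293T (GripTite) cells carrying a UAS-driven beta-lactamase reporter, in medium with 2% charcoal-stripped FBS, were exposed to compounds for 16 hr at 37C; LiveBLAzer B/G FRET substrate was then added and fluorescence read after 2 hours at room temperature.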
# [14] = target: Estrogen receptor beta (Homo sapiens) (UniProt Q92731); assay: qHTS assay to identify small molecule antagonists of the estrogen receptor beta (ER-beta) signaling pathway (AID 1259378; active = well fitted inhibition curve with a large enough effect in the signal ratio in the repeat runs, not every such curve was filed as active; the % refers to the signal ratio)
# Summary of the method: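 ER-beta-UAS-bla HEK293T (GripTite) cells in 2% charcoal-stripped FBS medium were preincubated 6 hr at 37C, dosed with compound, then stimulated with 1 nM E2 (final) for 16 hr; beta-lactamase reporter read by B/G FRET fluorescence after 2 hr substrate loading.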
# [15] = qHTS assay to identify small molecule agonists of the androgen receptor (AR) signaling pathway in the presence of an antagonist - cell viability counter screen (AID 1259379);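 note: MDA-kb2 human breast cancer cells carrying an MMTV luciferase reporter; series mostly up to about 92 µM; nearly all actives have a fitted effect of over 25% in size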
# Summary of the method: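 Seed MDA-kb2 at 3,000 cells/well; incubate 5 hr, 37C, 0% CO2. Add nilutamide to 3.0uM final, then pin compounds at 15 concentrations. Incubate 16 hr. Add CellTiter-Fluor at 15 hr, read fluorescence after 1 hr.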
# [16] = qHTS assay to identify small molecule agonists of the estrogen receptor beta (ER-beta) signaling pathway - cell viability counter screen (AID 1259380); note: nearly all actives have a fitted effect of over 30% in size
# Summary of the method: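 CellTiter-Glo read, 30 min RT, same wells as bla assay; cells ER-beta-UAS-bla HEK293T; 16 hr compound, 37C; medium 2% charcoal-stripped FBS.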
# [17] = qHTS assay to identify small molecule antagonists of the estrogen receptor beta (ER-beta) signaling pathway - cell viability counter screen (AID 1259382); note: series mostly up to about 92 µM; nearly all actives have a fitted effect of over 55% in size
# Summary of the method: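 In this multiplexed counter screen, cells were seeded at 2,000 per well in medium with 2% charcoal-stripped FBS and incubated 6 hr before compound and 1nM final E2 were added. Sixteen hours later, ATP-based luminescence reported viability.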
# [18] = qHTS assay to identify small molecule phospholipidosis (PLD) inducers (AID 1259344; active = well fitted curve in the direction sought with a large enough effect; an effect the other way counts as inactive or inconclusive)
# Summary of the method: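 HepG2 cells grown on collagen I take up LipidTOX Red while exposed to compound for 24 h; after fixation they are imaged at 20x and pit metrics are extracted.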
compound,measurement,setting,value
CCC(C)c1nccnc1OC (configuration not stated),Potency,[1],inactive
same,Potency,[2],inactive
same,Potency,[3],inactive
same,outcome,[4],inactive
same,outcome,[5],inactive
same,outcome,[6],inactive
same,Potency,[7],inactive
same,outcome,[8],inactive
same,outcome,[9],inactive
same,outcome,[10],inactive
same,outcome,[11],inactive
same,Potency,[12],inactive
same,Potency,[13],inactive
same,outcome,[14],inactive
same,outcome,[15],inactive
same,Potency,[16],inactive
same,outcome,[17],inactive
C=CCCCCCCCCOC(C)=O,Potency,[1],inactive
same,Potency,[2],inactive
same,Potency,[3],inactive
same,outcome,[4],inactive
same,outcome,[5],inactive
same,outcome,[6],inactive
same,Potency,[7],inactive
same,outcome,[8],inactive
same,outcome,[9],inactive
same,outcome,[10],inactive
same,outcome,[11],inactive
same,Potency,[12],inactive
same,Potency,[13],inactive
same,outcome,[14],inactive
same,outcome,[15],inactive
same,Potency,[16],inactive
same,outcome,[17],inactive
CN(C)CCCN(C)C,activity change,[1],"-1.52% [at 6.97 µM, active compounds read high]"
same,"activity change, negative = cytotoxicity",[2],-4.9% [at 6.97 µM]
same,cytotoxicity increase,[3],-9.61% [at 6.97 µM]
same,"activity change, negative = cytotoxicity",[4],-1.36% [at 8.39 µM]
same,"viability change, negative = cytotoxic",[5],2.3% [at 8.39 µM]
same,"activity change, negative = inhibition",[6],-10.8% [at 8.39 µM]
same,"activity change, negative = inhibition",[7],2.55% [at 8.39 µM]
same,"activity change, negative = cytotoxicity",[8],1.58% [at 8.39 µM]
same,"viability change, negative = cytotoxic",[9],-8.84% [at 8.39 µM]
same,"viability change, negative = cytotoxic",[10],4.7% [at 8.39 µM]
same,activity change,[11],0.31% [at 8.39 µM]
same,"activity change, negative = inhibition",[12],5.84% [at 8.39 µM]
same,activation,[13],-0.616% [at 8.39 µM]
same,"activity, negative = inhibition",[14],14.4% [at 8.39 µM]
same,"activity change, negative = cytotoxicity",[15],4.3% [at 8.39 µM]
same,"activity change, negative = cytotoxicity",[16],5.46% [at 8.39 µM]
same,"activity change, negative = cytotoxicity",[17],-0.979% [at 8.39 µM]
CC(=O)OCC(=O)[C@@]1(O)CC[C@H]2[C@@H]3CCC4=CC(=O)C=C[C@]4(C)[C@H]3[C@@H](O)C[C@@]21C,Potency,[1],inactive
same,Potency,[2],10.7 µM (active)
same,Potency,[3],inactive
same,outcome,[4],inactive
same,outcome,[5],inactive
same,outcome,[6],inactive
same,Potency,[18],inactive
same,Potency,[7],inactive
same,outcome,[8],inactive
same,outcome,[9],inactive
same,outcome,[10],inactive
same,outcome,[11],inactive
same,Potency,[12],inactive
same,Potency,[13],inactive
same,outcome,[15],inactive
same,Potency,[16],inactive
same,outcome,[17],inactive
O=P(O)(O)C(O)(Cc1cccnc1)P(=O)(O)O,Potency,[1],inactive
same,Potency,[2],inactive
same,Potency,[3],inactive
same,outcome,[4],inactive
same,outcome,[5],inactive
same,outcome,[6],inactive
same,Potency,[18],inactive
same,outcome,[8],inactive
same,outcome,[9],inactive
same,outcome,[10],inactive
same,outcome,[11],inactive
same,Potency,[12],inactive
same,outcome,[15],inactive
same,Potency,[16],inactive
same,outcome,[17],inactive
CCCCCCCCCCCCCCCC(=O)OC,activity change,[1],"0.239% [at 15.8 µM, active compounds read high]"
same,"activity change, negative = cytotoxicity",[2],-16.3% [at 15.8 µM]
same,cytotoxicity increase,[3],-16.6% [at 15.8 µM]
same,"activity change, negative = cytotoxicity",[4],6.9% [at 19 µM]
same,"viability change, negative = cytotoxic",[5],3.68% [at 19 µM]
same,"activity change, negative = inhibition",[6],-4.11% [at 19 µM]
same,"activity change, negative = inhibition",[7],2.36% [at 19 µM]
same,"activity change, negative = cytotoxicity",[8],-1.77% [at 19 µM]
same,"viability change, negative = cytotoxic",[9],4.58% [at 19 µM]
same,"viability change, negative = cytotoxic",[10],-2.31% [at 19 µM]
same,activity change,[11],0.811% [at 18.9 µM]
same,"activity change, negative = inhibition",[12],21.4% [at 19 µM]
same,activation,[13],-1.46% [at 19 µM]
same,"activity, negative = inhibition",[14],3.6% [at 19 µM]
same,"activity change, negative = cytotoxicity",[15],0.0056% [at 19 µM]
same,"activity change, negative = cytotoxicity",[16],4.05% [at 19 µM]
same,"activity change, negative = cytotoxicity",[17],0.248% [at 19 µM]
Cc1cc(C)c(N)c(Cl)c1,Potency,[1],inactive
same,Potency,[2],inactive
same,Potency,[3],inactive
same,outcome,[4],inactive
same,outcome,[5],inactive
same,outcome,[6],inactive
same,Potency,[7],inactive
same,outcome,[8],inactive
same,outcome,[9],inactive
same,outcome,[10],inactive
same,outcome,[11],inactive
same,Potency,[12],inactive
same,Potency,[13],inactive
same,outcome,[14],inactive
same,outcome,[15],inactive
same,Potency,[16],inactive
same,outcome,[17],inactive
